Laboratory results taken from PubChem BioAssay AID1159580 (chemical genetic matrix, 2015).
Out of some 5,500 compounds screened, about 2,000 (36%) were called active. Roughly 18% stayed inconclusive and do not appear here. Cut-off read from the data, not from the text of the source: active = normalized growth mostly below about 0.91 (no sharp cut-off); inconclusive = no clear call, values can overlap the other calls; inactive = mostly above about 0.92. Some of the results follow.

Experiment: chemical genetic growth profiling, strain panel (AID 1159580);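 note: tested at 20 µM; growth read once vehicle control cultures reached saturation at 30 °C; 1 = growth at the plate median or of vehicle wells; lower values mean less growth of the strain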
Details: S. cerevisiae deletion strains, growth OD

Measured: normalized growth

CCCOc1ccc(C(=O)OCCN(CC)CC)cc1N
inactive: locus YAL021C, strain ccr4, hits give low values 0.979 | locus YAL026C, strain drs2, hits give low values 1.01 | locus YAL030W, strain snc1, hits give low values 1 | locus YBL061C, strain skt5, hits give low values 1 | locus YBR009C, strain hhf1, hits give low values 1.03 | locus YBR023C, strain chs3, hits give low values 1.02 | locus YBR171W, strain sec66, hits give low values 1.02 | locus YBR231C, strain swc5, hits give low values 1.01 | locus YBR279W, strain paf1, hits give low values 1.01 | locus YCL011C, strain gbp2, hits give low values 1 | locus YCL016C, strain dcc1, hits give low values 1 | locus YCL061C, strain MRC1, hits give low values 1 | locus YCL069W, strain vba3, hits give low values 0.999 | locus YCR088W, strain abp1, hits give low values 1.01 | locus YDL005C, strain med2, hits give low values 1.01 | locus YDL040C, strain nat1, hits give low values 1 | locus YDR001C, strain nth1, hits give low values 1 | locus YDR069C, strain doa4, hits give low values 1.01 | locus YDR137W, strain rgp1, hits give low values 1.04 | locus YDR159W, strain sac3, hits give low values 1.02 | locus YDR195W, strain ref2 0.964 | locus YDR297W, strain sur2, hits give low values 1 | locus YDR334W, strain swr1, hits give low values 0.995 | locus YDR335W, strain msn5, hits give low values 1 | locus YDR392W, strain spt3, hits give low values 1.02 | locus YEL003W, strain gim4, hits give low values 1.01 | locus YEL037C, strain rad23, hits give low values 0.979 | locus YEL061C, strain CIN8 (second series), hits give low values 1 | locus YER015W, strain faa2, hits give low values 1.03 | locus YER016W, strain bim1, hits give low values 1 | locus YER111C, strain swi4, hits give low values 0.999 | locus YER155C, strain BEM2 (second series), hits give low values 1 | locus YFR010W, strain ubp6, hits give low values 0.996 | locus YGL167C, strain pmr1, hits give low values 1.01 | locus YGL173C, strain kem1, hits give low values 1 | locus YGL227W, strain vid30, hits give low values 1 | locus YGL240W, strain doc1, hits give low values 1.02 | locus YGL253W, strain hxk2, hits give low values 1.01 | locus YHR013C, strain ard1, hits give low values 1.01 | locus YHR027C, strain rpn1, hits give low values 1 | locus YHR030C, strain SLT2, hits give low values 1.05 | locus YHR079C, strain IRE1, hits give low values 1.04 | locus YHR142W, strain chs7, hits give low values 0.981 | locus YJL092W, strain hpr5, hits give low values 1 | locus YJL095W, strain BCK1 (second series), hits give low values 1 | locus YJL095W, strain BCK1, hits give low values 1 | locus YJL115W, strain asf1, hits give low values 1 | locus YJL129C, strain trk1, hits give low values 0.995 | locus YJL154C, strain vps35, hits give low values 1.01 | locus YJL164C, strain tpk1, hits give low values 0.999 | locus YJL166W, strain qcr8, hits give low values 1 | locus YJL187C, strain SWE1, hits give low values 1 | locus YJR066W, strain TOR1, hits give low values 0.972 | locus YKL160W, strain elf1, hits give low values 0.989 | locus YKR026C, strain gcn3, hits give low values 0.984 | locus YKR091W, strain srl3, hits give low values 1 | locus YLL001W, strain dnm1, hits give low values 1.01 | locus YLL026W, hits give low values 1.01 | locus YLL041C, strain sdh2, hits give low values 0.998 | locus YLR027C, strain aat2, hits give low values 1 | locus YLR113W, strain HOG1, hits give low values 0.968 | locus YLR221C, strain rsa3, hits give low values 1 | locus YLR258W, strain gsy2, hits give low values 1.01 | locus YLR262C, strain YPT6 (second series), hits give low values 1.01 | locus YLR320W, strain mms22, hits give low values 1.02 | locus YLR342W, strain FKS1, hits give low values 0.999 | locus YLR357W, strain rsc2, hits give low values 1.01 | locus YLR370C, strain arc18, hits give low values 1.01 | locus YLR384C, strain iki3, hits give low values 1 | locus YML120C, strain ndi1, hits give low values 1.01 | locus YMR058W, strain fet3, hits give low values 1.01 | locus YMR125W, strain sto1, hits give low values 1.02 | locus YMR129W, hits give low values 1.01 | locus YMR205C, strain PFK2, hits give low values 1.04 | locus YMR231W, strain pep5, hits give low values 1 | locus YNL071W, strain lat1, hits give low values 1 | locus YNL183C, strain NPR1, hits give low values 0.966 | locus YNL209W, strain ssb2, hits give low values 1 | locus YNL248C, strain rpa49, hits give low values 0.971 | locus YNL322C, strain KRE1 (second series), hits give low values 1.01 | locus YNR049C, strain mso1, hits give low values 1 | locus YOR001W, strain rrp6, hits give low values 0.984 | locus YOR070C, strain gyp1, hits give low values 1.02 | locus YOR080W, strain dia2, hits give low values 1 | locus YOR083W, strain WHI5, hits give low values 0.986 | locus YOR106W, strain vam3, hits give low values 0.994 | locus YOR231W, strain MKK1, hits give low values 1.03 | locus YOR265W, strain rbl2, hits give low values 1 | locus YOR270C, strain vph1, hits give low values 1.04 | locus YOR290C, strain snf2, hits give low values 1.01 | locus YPL051W, strain arl3, hits give low values 0.997 | locus YPL078C, strain atp4, hits give low values 0.98 | locus YPL106C, strain sse1, hits give low values 1.01 | locus YPL240C, strain hsp82, hits give low values 0.988 | locus YPL256C, strain CLN2, hits give low values 1.02
